Assay outcomes as filed in PubChem.
Compounds with a hit are over-represented: about 21% of the library has one in this group of screens.
HCMV inh: blocks human cytomegalovirus replication | activity change, negative = inhibition, % at 57.5 µM | actives 4.5% (n = 410,000) | AID 1259415 | HFF cells, HCMV-luciferase reporter, 72 h; hits give low values; in the data active = activity change below about -60%; inconclusive = no clear call, values can overlap the other calls; inactive = above about -39%
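Human foreskin fibroblasts infected with luciferase-reporter HCMV at MOI 1 PFU/cell, compounds at two doses. Luciferase measured 72 h post infection; normalized to buffer-only basal and Salinomycin (10uM) controls.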
Pf growth 96h: P. falciparum growth inhibition at 96 hour, primary screen for plastid delayed-death inhibitors. P. falciparum luciferase reporter growth, 96 h. Potency, µM (highest dose often 28.7 µM), most hits filed as inhibitors. actives 6.9% (n = 320,000)
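Delayed-death screen, second-generation endpoint: infected erythrocytes, 2% hematocrit, 0.05% parasitemia final; 96 hours at 37 C, 5% CO2; luciferase detection reagent; luminescence decrease equals reduced growth.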
CHX counter: counter-screen hit for Shiga toxin inhibitors, cycloheximide; max response, %; cell reporter, cycloheximide protein synthesis inhibition counterscreen; actives 12% (n = 300,000); in the data active = max response mostly above about 13%, no sharp cut-off; inactive = mostly below about 14%; note: read at 38.3 µM for the half of the compounds with a filed dose
Pf growth 48h: P. falciparum growth inhibition at 48 hours (one generation); P. falciparum luciferase growth in erythrocytes, 48 h; Potency, µM (top dose mostly 28.7 µM), hits mostly inhibitors; actives 5.9% (n = 310,000)
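In quantitative HTS format, infected erythrocytes bearing luciferase-reporter parasites were treated for a single generation at 37 C. Luminescence after adding detection reagent served as the growth measure.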
Shiga toxin inh: blocks Shiga toxin action in Vero cells. AID 2315. inhibition, % at 38.7 µM. Vero cells, Shiga toxin protein synthesis inhibition reporter. actives 9.2% (n = 290,000); in the data active = inhibition mostly above about 28%, no sharp cut-off; inactive = mostly below about 43%
HCV inh: blocks hepatitis C virus | Huh7.5.1 HCVcc-Cre infection, luciferase reporter, 44 h | Potency, µM (doses to about 41.8 µM), actives largely listed as inhibitors | actives 3.4% (n = 340,000)
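Cells (1,000/well) were plated 4 h before compound, then infected with HCVcc-Cre virus (~0.5 moi). After 44 h further culture, infection was read as luciferase luminescence following a 15 min substrate incubation at room temperature.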
Numbers stand for hits; – = inactive; ? = inconclusive; · = no result shown; [ ] = remark or other dose. Unless noted, calls come from the whole dose curve; as a rule, active = well fitted inhibition curve with a large enough effect; inconclusive = small, poorly fitted or top-dose-only effect, or another doubt; inactive = no such curve, though single readings can be large or run the other way.

SMILES | HCMV inh | Pf growth 96h | CHX counter | Pf growth 48h | Shiga toxin inh | HCV inh
Oc1ccc(-c2nnc(-c3ccc(O)cc3)nn2)cc1 | – | ? | 25.7 | ? | – | –
CC(C)n1nnnc1-c1ccc(Cl)cc1 | – | – | – | – | – | –
O=C(c1cnccn1)N(CCO)C(c1ccc(-c2ccccc2)cc1)c1nc2ccccc2[nH]1 (stereo unspecified) | – | · | · | · | · | ·
CN(C)C(=O)c1cc(C(=O)c2c(F)cccc2F)c[nH]1 | – | – | – | – | – | –
CC1(C)CC(=O)c2cnc(NC(=O)CSC(=S)N3CCCCC3)nc2C1 | – | ? | – | – | – | –
Cc1cccc(-c2cccc(NC(=O)C3CCCN(C(=O)c4csc(C)n4)C3)c2)c1 (stereo unspecified) | ? | ? | 16.9 | ? | 45.8 | 7.94µM
CN1CCC(=NNC(=O)C(=O)Nc2ccc(F)cc2)CC1 | – | – | 38 | – | 74 | –
O=[N+]([O-])c1ccc(Cl)c(S(=O)(=O)Nc2ccc(S(=O)(=O)N3CCOCC3)cc2)c1 | – | – | – | – | – | –
CC1(C)CC(=O)C=C(C2CC2)C1=O | – | · | · | · | · | ·
COCc1nc2oc3ccc(F)cc3c(=O)c2cc1C(=O)OC | – | – | – | – | – | –
COc1ccc(NC(=O)C2CCN(c3cc(-c4ccccc4)nc4ncnn34)CC2)cc1OC | -89 | ? | – | ? | – | –
COc1ccc(OCC(=O)Nc2cc(-c3nn(C)c(=O)c4ccccc34)ccc2N2CCOCC2)cc1 | – | 5.9µM | – | ? | – | ?
CCN1c2ccccc2NC2C1C(C(C)=O)C(=O)N2c1ccc(Cl)cc1 (stereo unspecified) | – | – | – | 13.1µM | – | 10µM
CCCCCCCCN1C(=O)[C@H](CC(=O)N2CCSCC2)C[C@@]2(C(=O)OC)CC(C)(C)CC=C12 | – | · | · | · | · | ·
CC(=O)c1c(N2CCN(Cc3ccccc3)CC2)nc(=S)n(Cc2ccccc2)c1C | ? | – | – | – | – | ?
Cc1ccnc(NC(c2ccccc2F)c2ccc3cccnc3c2O)c1 (stereo unspecified) | -77 | · | · | · | · | ·
CSc1c(N(C)C)c(=O)c1=S | – | · | · | · | · | ·
CCN(CC)c1ccc(NC(=O)c2ccc3c(c2)OCO3)cc1 | – | ? | 54.6 | – | 58.1 | ?
CC1Cc2ccccc2N1C(=S)Nc1ccc(S(N)(=O)=O)cc1 (stereo unspecified) | – | – | – | – | – | –
c1ccc(-c2ccc(C3=Nn4c(nnc4-c4cc(-c5ccccc5)n[nH]4)SC3)cc2)cc1 | – | 12µM | – | ? | – | ?
O=C(Nc1ccccc1)c1cc2ccccc2c(=O)s1 | – | – | 41 | – | 36 | ?
CCOc1ccccc1Cn1c(=O)sc2ccccc21 | -66 | ? | – | – | – | –
CC(NC(=O)/C(C#N)=C/c1ccc(N2CCOCC2)cc1)c1ccccc1 (stereo unspecified) | – | ? | – | – | – | ?
CCN(Cc1ccccc1)C(=O)C1CCN(S(=O)(=O)c2ccc3c(c2)OCCO3)CC1 | – | 13µM | – | ? | – | –
O=C(CSc1nccn1-c1ccc(Cl)cc1)Nc1nc2ccccc2s1 | – | · | · | · | · | ·
SMILES | HCMV inh | Pf growth 96h | CHX counter | Pf growth 48h | Shiga toxin inh | HCV inh
CCCC[C@@H](NC(=O)[C@@H](Cc1cn(C(=O)OC)c2ccccc12)NC(=O)[C@H](CC(C)(C)C)NC(=O)N1[C@H](C)CCC[C@@H]1C)C(=O)O | · | · | – | · | – | ·
O=C(Oc1ccccc1)N1CCCCC1 | – | · | · | · | · | ·
C=CCNC(=O)/C(C#N)=C/c1c(N(Cc2ccccc2)Cc2ccccc2)nc2ccccn2c1=O | – | 9.3µM | – | 5.2µM | – | ?
CCc1cccc(CC)c1NC(=O)C1CN(S(=O)(=O)c2ccccc2)CCN1S(=O)(=O)c1ccccc1 (stereo unspecified) | – | ? | – | ? | – | 12.6µM
COc1ccc(-n2nc(C(=O)NCC(=O)NC3CCCC(C)C3C)c3ccccc3c2=O)cc1 (stereo unspecified) | – | – | – | ? | – | ?
O=C(Nc1ccncc1)c1ccc(F)cc1 | ? | 5.2µM | – | · | – | –
CCOC(=O)c1c(C)[nH]c(CCC(=O)NCc2cccc(C)c2)c1C | – | · | · | · | · | ·
Cn1nnnc1Sc1ncnc2scc(-c3ccc(Br)cc3)c12 | -98 | · | · | · | · | ·
CC(=O)Nc1ccc(Sc2ncnc3scc(-c4ccccc4)c23)cc1 | – | ? | – | – | – | –
